The panel holds about 83,000 compounds, 20% with a hit somewhere; the sample as a whole holds those more often.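 Compound tested at a single concentration for 48 hours in 96-well plates; a percent growth value below 10 was scored as active.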 A number with no mark means an inactive call. Activity calls are given as the source filed them.
What was measured:
Assay in all cases: NCI-60 one-dose screen, 48 h (100 = growth as untreated, 0 = no growth, -100 = all killed)
Details in all cases: 10 µM
HCT-15 colon = tested on: HCT-15 colon
HT29 colon = tested on: HT29 colon
SNB-75 CNS = tested on: SNB-75 CNS
SNB-19 CNS = tested on: SNB-19 CNS
U251 CNS = tested on: U251 CNS
PC-3 prostate = tested on: PC-3 prostate
SK-MEL-5 melanoma = tested on: SK-MEL-5 melanoma
UACC-62 melanoma = tested on: UACC-62 melanoma
LOX IMVI melanoma = tested on: LOX IMVI melanoma
SK-MEL-28 melanoma = tested on: SK-MEL-28 melanoma

Row | Structure (SMILES) | growth (HCT-15 colon) | growth (HT29 colon) | growth (SNB-75 CNS) | growth (SNB-19 CNS) | growth (U251 CNS) | growth (PC-3 prostate) | growth (SK-MEL-5 melanoma) | growth (UACC-62 melanoma) | growth (LOX IMVI melanoma) | growth (SK-MEL-28 melanoma)
1 | COc1cc2nc(Sc3sc(N)nc3C)n(-c3ccc(Oc4ccccc4)cc3)c(=O)c2cc1OC | 79.9% | 75% | 86.7% | 105% | 87.6% | 65.2% | 76.8% | 81.4% | 78.3% | 97.9%
2 | COc1ccc(-n2nnc3c(sc4ccccc43)c2=O)cc1 | 102% | 43.8% | -9.25% (active) | 33.7% | 18.9% | 73% | 74.5% | 93.9% | 74.4% | 82.8%
3 | COc1cccc(C2(C)Nc3ccccc3-c3nc4ccccc4n32)c1 (stereo not given) | 105% | 113% | 103% | 105% | 101% | 109% | 101% | 102% | 101% | 107%
4 | COc1ccc(-c2nnc(SCC(=O)c3ccccc3)o2)cc1 | 96.3% | 90.8% | 92.5% | 96.9% | 98.1% | 97.1% | 92.8% | 88.3% | 92.8% | 106%
5 | O=c1oc2cc(OS(=O)(=O)C3CC3)ccc2c2c1CCCCCC2 | 72.8% | 25.9% | 98.7% | 88.2% | 79.1% | 68.7% | 37.3% | 71.3% | 85.8% | 93.7%
6 | O=C(Nc1cccc(Cl)c1)OCC(COC(=O)Nc1cccc(Cl)c1)(COC(=O)Nc1cccc(Cl)c1)[N+](=O)[O-] | 22.6% | 32% | 49.9% | 42.8% | 34.7% | 24.1% | 44.2% | 31.9% | 15.6% | 51.1%
7 | C#CCNCCCN1C(=O)c2ccc3c4c(ccc(c24)C1=O)C(=O)N(CCCNCC#C)C3=O | -82.3% (active) | -8.76% (active) | -98.7% (active) | -88.6% (active) | -76.6% (active) | -28% (active) | -98.7% (active) | -75.8% (active) | -94.4% (active) | -81.8% (active)
8 | O=C(CCl)N1c2ccccc2Sc2ccc3ccccc3c21 | -51.3% (active) | -76.1% (active) | 3.3% (active) | 69.7% | 0.19% (active) | -86.6% (active) | 22.9% | -0.738% (active) | -78.3% (active) | 19.6%
9 | CCn1nc(-c2ccc(C(=O)OC)cc2)nc2c(=O)n(C)c(=O)nc1-2 | 64.1% | 70.7% | -44% (active) | 56.8% | 41.5% | 57.3% | 87% | 50.5% | 55.5% | 77.7%
10 | O=C(O)CCCN1C(=O)NC2(C1=O)c1ccccc1-c1ccccc12 | 102% | 93.3% | 88.9% | 104% | 94.7% | 94.4% | 96% | 99.3% | 94.8% | 107%
11 | C=CCc1cc(Nc2c3ccc(Cl)cc3nc3ccc(OC)cc23)cc(CN(CC)CC)c1O | 9.53% (active) | 3.04% (active) | 13% | 20.6% | 12.5% | 9.79% (active) | -92.7% (active) | 19.1% | -32.9% (active) | 39.1%
12 | COc1cc([C@@H]2c3cc4c(cc3[C@H](SC(=N)N)[C@H]3COC(=O)[C@H]23)OCO4)cc(OC)c1OC | 11.8% | 8.38% (active) | 30.1% | 37.4% | 23.2% | 19.5% | -29.6% (active) | 62.2% | 16.5% | 63.7%
13 | CNC(=S)Sc1ccc([N+](=O)[O-])cc1[N+](=O)[O-] | 36.8% | 4.84% (active) | 88.1% | 94.3% | 72.5% | 84.4% | 44.8% | 81.6% | 19.3% | 66.1%
14 | COC(=O)C1(C(=O)OC)C2C(=O)C3C(C21)C3(C(=O)OC(C)(C)C)C(=O)OC(C)(C)C (stereo not given) | 108% | 112% | 88.5% | 110% | 104% | 90.2% | 100% | 112% | 103% | 107%
15 | CCCc1c(C)nc2scc(-c3ccc(Cl)cc3)n2c1=O | 101% | 101% | 97.9% | 105% | 97.2% | 97.3% | 99.1% | 100% | 95.8% | 112%
16 | NC(=O)C12C(=O)NC(=O)C1(C(=O)O)C21CCCC1 (stereo not given) | 107% | 110% | 84.2% | 99.3% | 102% | 99% | 106% | 101% | 102% | 109%
17 | COc1ccc(-c2cc(/C=C3\C(=O)Nc4cc(Cl)ccc43)[nH]n2)cc1 | 28.6% | 1.13% (active) | -27.5% (active) | 49% | 40.1% | 14% | 25.1% | 32.4% | 38.2% | 50.5%
18 | FC(F)(F)c1ccc(-c2nc(-c3nc4cc(Cl)c(Cl)cc4[nH]3)c3ccccn23)cc1 | 82.6% | 55.9% | -16.1% (active) | 84.4% | 47.6% | 48.3% | 53.4% | 71.1% | 62.6% | 57.4%
19 | CCc1ccc(-c2nnc(COc3ccc(-c4nc5cc(Cl)c(Cl)cc5[nH]4)cc3OC)o2)cc1 | 44.9% | 62.1% | 48.4% | 68.3% | 29.1% | 52.6% | 84.9% | 78.8% | 43.3% | 67.1%
20 | O=C1CC(c2cccc(-c3cccnc3)c2)=Nc2ccc(Br)cc2N1 | 61.9% | 56.6% | 11.6% | 62.9% | 27.2% | 30.8% | 8.01% (active) | 47.3% | 55.8% | 67.5%
21 | Fc1ccc(-c2cc(C(Cl)Cl)no2)cc1 | 96.9% | 114% | 72.4% | 94.7% | 108% | 93% | 94.3% | 92.8% | 101% | 109%
22 | COc1ccccc1Cn1cc2c(c1-c1ccccc1)CCc1cnoc1-2 | 36% | 12.4% | 15.6% | 53.5% | 39.7% | 29.9% | 18.1% | 50.1% | 38.1% | 58.3%
23 | CC(C)OP(=O)(O)c1ncc(-c2ccc(C(F)(F)F)cc2)c(NC2CCCCCC2)n1 | 95.4% | 47.5% | 73% | 71.3% | 30.4% | 24.2% | 43% | 31.6% | 64.6% | 51.4%
24 | O=C(Cn1ccc(=O)[nH]c1=O)c1ccc([N+](=O)[O-])o1 | 94.7% | 101% | 103% | 120% | 95.2% | 85.8% | 90.7% | 87% | 80% | 95.3%
25 | Nc1ncncc1-c1ccc(F)cc1 | 103% | 113% | 85.3% | 106% | 103% | 103% | 104% | 107% | 98.7% | 115%
26 | NC1CCC(Nc2nc(NCc3ccc(-c4cccs4)nc3)c3ncn(C4CCCC4)c3n2)CC1 (stereo not given) | 0.306% (active) | -12.7% (active) | -63.5% (active) | 10.2% | 3.21% (active) | 1.6% (active) | -96.8% (active) | -42.4% (active) | -82.1% (active) | -62.3% (active)
27 | Cc1ccc(C)c2c1sc1nc3n[nH]c(N)c3c(=N)n12 | 102% | 111% | 88.5% | 99% | 100% | 85.7% | 99.3% | 108% | 96.2% | 106%
